ChEMBL document CHEMBL1961873, “Compounds: GSK PKIS; Assays: Nanosyn kinase panel” (2012)

Key:
[1] = molecular target: Protein kinase C gamma type (Homo sapiens) (UniProt P05129); conditions: at 1 µM;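 also: each value is an averaged percent inhibition of the enzyme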
[2] = molecular target: T1, Protein kinase C iota type (Homo sapiens) (UniProt P41743); conditions: at 0.1 µM
T1 sequence (whole entry): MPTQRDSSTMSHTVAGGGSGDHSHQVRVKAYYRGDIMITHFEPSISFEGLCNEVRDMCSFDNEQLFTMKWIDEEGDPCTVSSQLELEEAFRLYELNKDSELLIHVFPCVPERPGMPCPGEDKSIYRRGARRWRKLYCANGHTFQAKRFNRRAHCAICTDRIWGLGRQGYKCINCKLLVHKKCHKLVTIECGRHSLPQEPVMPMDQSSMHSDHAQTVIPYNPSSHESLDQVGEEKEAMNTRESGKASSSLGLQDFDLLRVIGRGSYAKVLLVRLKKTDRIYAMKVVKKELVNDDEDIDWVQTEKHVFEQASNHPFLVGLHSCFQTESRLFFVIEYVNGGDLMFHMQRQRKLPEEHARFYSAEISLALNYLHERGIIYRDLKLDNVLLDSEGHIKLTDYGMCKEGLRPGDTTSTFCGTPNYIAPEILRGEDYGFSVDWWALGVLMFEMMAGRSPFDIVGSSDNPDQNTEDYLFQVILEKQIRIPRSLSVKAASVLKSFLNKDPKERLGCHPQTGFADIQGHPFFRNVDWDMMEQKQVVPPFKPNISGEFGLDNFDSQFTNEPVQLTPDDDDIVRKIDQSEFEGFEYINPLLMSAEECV

[3] = molecular target: T1, Protein kinase C iota type (Homo sapiens); conditions: at 1 µM
[4] = molecular target: Protein kinase C theta type (Homo sapiens) (UniProt Q04759); conditions: at 0.1 µM
Sequence of Protein kinase C theta type (Homo sapiens) (Q04759 whole entry, looked up): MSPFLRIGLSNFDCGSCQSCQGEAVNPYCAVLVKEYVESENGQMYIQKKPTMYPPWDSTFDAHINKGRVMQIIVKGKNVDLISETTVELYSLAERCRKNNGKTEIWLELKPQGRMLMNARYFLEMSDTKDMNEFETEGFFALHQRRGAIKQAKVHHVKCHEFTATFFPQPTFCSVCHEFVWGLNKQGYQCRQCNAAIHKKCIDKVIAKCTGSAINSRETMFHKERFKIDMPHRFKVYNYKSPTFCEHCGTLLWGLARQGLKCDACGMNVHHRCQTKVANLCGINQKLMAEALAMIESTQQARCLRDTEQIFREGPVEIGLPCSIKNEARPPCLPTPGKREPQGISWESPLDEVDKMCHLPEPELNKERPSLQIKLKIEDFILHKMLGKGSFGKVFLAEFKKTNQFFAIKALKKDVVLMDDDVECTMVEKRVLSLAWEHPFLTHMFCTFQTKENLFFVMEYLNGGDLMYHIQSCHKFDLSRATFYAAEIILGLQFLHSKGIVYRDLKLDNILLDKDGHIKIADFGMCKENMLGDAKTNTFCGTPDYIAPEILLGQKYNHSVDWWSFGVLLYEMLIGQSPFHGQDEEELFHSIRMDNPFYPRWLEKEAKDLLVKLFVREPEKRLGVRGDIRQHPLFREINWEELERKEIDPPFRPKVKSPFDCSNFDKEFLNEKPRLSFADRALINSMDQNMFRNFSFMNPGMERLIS

[5] = molecular target: Protein kinase C theta type (Homo sapiens) (UniProt Q04759); conditions: at 1 µM
[6] = molecular target: Protein kinase C beta type (Homo sapiens) (UniProt P05771); conditions: at 0.1 µM
Sequence of Protein kinase C beta type (Homo sapiens) (P05771 2-671 limits assumed): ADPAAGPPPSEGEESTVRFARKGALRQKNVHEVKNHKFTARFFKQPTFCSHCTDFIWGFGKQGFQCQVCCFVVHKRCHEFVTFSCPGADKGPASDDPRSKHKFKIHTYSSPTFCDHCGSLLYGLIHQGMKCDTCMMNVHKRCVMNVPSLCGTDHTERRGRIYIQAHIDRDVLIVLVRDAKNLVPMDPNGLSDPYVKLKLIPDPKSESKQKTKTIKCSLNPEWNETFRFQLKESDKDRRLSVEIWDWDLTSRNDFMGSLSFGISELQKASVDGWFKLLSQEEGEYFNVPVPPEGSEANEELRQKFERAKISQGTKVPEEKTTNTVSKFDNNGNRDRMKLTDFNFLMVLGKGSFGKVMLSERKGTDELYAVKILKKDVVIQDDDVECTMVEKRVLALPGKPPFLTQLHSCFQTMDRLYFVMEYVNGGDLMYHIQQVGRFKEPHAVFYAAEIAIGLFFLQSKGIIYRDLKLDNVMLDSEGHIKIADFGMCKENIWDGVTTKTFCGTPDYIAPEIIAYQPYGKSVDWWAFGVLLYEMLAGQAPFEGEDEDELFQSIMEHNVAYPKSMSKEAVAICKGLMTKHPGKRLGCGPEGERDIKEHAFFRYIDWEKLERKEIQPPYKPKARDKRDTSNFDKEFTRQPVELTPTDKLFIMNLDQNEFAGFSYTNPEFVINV

[7] = molecular target: Protein kinase C beta type (Homo sapiens) (UniProt P05771); conditions: at 1 µM
[8] = molecular target: T2, Serine/threonine-protein kinase D1 (Homo sapiens) (UniProt Q15139); conditions: at 0.1 µM
T2 sequence (whole entry): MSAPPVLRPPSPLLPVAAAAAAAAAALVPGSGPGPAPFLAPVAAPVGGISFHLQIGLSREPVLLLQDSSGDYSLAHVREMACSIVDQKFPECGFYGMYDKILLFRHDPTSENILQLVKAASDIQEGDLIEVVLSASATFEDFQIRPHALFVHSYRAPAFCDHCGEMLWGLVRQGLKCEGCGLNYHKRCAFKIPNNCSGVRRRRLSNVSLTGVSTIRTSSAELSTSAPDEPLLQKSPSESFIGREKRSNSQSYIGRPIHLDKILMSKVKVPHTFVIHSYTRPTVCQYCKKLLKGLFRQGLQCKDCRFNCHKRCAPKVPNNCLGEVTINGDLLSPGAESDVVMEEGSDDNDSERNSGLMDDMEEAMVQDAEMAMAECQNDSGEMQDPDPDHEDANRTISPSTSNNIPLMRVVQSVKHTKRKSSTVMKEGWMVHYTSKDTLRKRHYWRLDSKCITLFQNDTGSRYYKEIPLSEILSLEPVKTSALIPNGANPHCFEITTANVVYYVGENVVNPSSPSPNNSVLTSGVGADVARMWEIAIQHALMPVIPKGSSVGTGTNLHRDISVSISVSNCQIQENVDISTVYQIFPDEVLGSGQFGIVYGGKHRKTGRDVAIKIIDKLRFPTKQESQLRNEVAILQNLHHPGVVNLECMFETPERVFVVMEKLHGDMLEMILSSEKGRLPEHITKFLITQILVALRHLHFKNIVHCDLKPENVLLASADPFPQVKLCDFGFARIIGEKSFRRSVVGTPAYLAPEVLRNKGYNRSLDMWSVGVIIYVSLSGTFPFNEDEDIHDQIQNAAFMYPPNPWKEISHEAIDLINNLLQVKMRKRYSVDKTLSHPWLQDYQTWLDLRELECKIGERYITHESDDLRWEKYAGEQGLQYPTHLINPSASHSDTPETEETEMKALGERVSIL

[9] = molecular target: T2, Serine/threonine-protein kinase D1 (Homo sapiens); conditions: at 1 µM
[10] = molecular target: T3, Serine/threonine-protein kinase D2 (Homo sapiens) (UniProt Q9BZL6); conditions: at 0.1 µM
T3 sequence (whole entry): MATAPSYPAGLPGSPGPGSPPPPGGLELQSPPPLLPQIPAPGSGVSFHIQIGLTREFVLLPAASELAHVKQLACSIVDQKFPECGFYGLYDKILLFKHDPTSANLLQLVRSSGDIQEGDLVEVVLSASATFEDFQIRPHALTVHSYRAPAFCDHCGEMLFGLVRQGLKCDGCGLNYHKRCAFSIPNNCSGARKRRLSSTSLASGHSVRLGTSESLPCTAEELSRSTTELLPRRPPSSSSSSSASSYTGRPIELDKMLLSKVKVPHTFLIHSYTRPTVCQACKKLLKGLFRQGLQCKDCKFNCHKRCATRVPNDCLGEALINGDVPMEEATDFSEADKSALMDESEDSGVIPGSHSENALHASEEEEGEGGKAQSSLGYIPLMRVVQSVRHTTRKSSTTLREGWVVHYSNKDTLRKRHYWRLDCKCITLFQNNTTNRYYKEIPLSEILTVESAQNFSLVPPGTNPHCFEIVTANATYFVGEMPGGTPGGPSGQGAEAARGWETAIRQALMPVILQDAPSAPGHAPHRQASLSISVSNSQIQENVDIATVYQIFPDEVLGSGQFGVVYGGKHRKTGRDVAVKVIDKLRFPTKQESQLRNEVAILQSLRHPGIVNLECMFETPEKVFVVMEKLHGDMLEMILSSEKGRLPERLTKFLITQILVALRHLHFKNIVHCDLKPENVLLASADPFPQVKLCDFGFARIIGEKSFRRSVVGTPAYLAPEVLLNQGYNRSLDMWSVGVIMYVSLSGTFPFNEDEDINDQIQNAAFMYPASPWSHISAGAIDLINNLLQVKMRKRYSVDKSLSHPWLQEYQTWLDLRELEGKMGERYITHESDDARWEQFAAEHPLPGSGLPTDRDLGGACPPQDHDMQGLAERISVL

[11] = molecular target: T3, Serine/threonine-protein kinase D2 (Homo sapiens); conditions: at 1 µM
[12] = molecular target: T4, Serine/threonine-protein kinase D3 (Homo sapiens) (UniProt O94806); conditions: at 0.1 µM
T4 sequence (whole entry): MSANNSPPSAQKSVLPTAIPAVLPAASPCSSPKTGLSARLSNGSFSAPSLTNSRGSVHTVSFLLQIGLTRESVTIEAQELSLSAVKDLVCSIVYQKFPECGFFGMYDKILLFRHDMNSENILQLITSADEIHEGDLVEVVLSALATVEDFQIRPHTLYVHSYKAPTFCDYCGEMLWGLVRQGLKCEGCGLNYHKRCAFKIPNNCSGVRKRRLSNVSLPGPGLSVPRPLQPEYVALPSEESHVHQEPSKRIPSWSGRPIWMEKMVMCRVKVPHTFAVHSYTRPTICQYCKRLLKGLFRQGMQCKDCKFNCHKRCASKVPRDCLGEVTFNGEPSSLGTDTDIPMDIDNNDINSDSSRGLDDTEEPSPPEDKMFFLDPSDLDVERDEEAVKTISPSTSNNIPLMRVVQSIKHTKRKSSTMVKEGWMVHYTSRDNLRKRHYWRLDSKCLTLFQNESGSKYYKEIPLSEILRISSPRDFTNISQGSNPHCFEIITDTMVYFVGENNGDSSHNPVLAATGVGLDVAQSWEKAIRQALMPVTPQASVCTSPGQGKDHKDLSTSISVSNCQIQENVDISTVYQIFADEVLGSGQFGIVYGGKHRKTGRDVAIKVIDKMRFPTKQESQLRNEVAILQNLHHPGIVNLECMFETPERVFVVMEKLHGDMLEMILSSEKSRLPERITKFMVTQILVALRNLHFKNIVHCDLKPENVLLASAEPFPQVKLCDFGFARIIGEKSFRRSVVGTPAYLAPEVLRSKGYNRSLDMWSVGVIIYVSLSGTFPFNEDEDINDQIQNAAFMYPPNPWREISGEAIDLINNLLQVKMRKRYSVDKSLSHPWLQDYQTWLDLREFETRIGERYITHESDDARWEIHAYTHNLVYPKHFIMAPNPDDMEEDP

[13] = molecular target: T4, Serine/threonine-protein kinase D3 (Homo sapiens); conditions: at 1 µM
[14] = molecular target: T5, cGMP-dependent protein kinase 1 (Homo sapiens) (UniProt Q13976); conditions: at 0.1 µM
T5 sequence (whole entry): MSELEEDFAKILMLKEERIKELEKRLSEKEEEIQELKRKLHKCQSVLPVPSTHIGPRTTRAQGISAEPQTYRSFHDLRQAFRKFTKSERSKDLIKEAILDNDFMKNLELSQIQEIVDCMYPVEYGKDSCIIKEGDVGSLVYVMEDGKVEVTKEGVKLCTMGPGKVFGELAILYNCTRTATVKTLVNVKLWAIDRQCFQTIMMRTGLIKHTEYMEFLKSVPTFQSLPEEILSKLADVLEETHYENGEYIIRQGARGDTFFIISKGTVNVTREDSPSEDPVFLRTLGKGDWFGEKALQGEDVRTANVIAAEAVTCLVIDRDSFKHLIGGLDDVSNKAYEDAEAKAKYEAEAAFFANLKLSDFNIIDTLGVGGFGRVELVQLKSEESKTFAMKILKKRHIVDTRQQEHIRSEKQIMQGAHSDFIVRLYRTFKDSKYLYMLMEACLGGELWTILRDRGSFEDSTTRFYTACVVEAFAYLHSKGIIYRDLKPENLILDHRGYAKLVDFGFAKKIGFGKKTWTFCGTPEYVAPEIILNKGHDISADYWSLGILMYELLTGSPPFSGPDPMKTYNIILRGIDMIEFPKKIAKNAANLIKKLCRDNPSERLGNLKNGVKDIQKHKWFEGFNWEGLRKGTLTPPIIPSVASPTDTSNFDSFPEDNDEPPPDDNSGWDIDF

[15] = molecular target: T5, cGMP-dependent protein kinase 1 (Homo sapiens); conditions: at 1 µM
[16] = molecular target: T6, cGMP-dependent protein kinase 2 (Homo sapiens) (UniProt Q13237); conditions: at 0.1 µM
T6 sequence (whole entry): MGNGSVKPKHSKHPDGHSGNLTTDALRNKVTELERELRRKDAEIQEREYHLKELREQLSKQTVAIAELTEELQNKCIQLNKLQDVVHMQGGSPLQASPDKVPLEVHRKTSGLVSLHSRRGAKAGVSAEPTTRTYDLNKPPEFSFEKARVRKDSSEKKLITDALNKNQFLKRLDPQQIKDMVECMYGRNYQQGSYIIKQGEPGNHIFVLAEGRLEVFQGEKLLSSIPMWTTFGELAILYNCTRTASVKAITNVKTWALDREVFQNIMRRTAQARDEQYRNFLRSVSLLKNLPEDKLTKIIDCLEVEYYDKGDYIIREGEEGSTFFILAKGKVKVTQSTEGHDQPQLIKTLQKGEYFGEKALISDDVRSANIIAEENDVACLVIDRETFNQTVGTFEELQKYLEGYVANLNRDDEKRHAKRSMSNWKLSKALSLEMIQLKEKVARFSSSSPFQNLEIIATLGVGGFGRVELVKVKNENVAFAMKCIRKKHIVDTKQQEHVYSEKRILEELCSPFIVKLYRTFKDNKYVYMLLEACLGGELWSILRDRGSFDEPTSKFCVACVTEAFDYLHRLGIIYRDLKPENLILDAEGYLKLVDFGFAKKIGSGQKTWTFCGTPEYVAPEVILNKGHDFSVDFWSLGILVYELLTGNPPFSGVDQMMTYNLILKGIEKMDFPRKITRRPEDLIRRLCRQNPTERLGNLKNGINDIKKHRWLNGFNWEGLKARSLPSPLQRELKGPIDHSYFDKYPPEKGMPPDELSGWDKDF

[17] = molecular target: T6, cGMP-dependent protein kinase 2 (Homo sapiens); conditions: at 1 µM
[18] = molecular target: T7, cAMP-dependent protein kinase catalytic subunit PRKX (Homo sapiens) (UniProt P51817); conditions: at 0.1 µM
T7 sequence (whole entry): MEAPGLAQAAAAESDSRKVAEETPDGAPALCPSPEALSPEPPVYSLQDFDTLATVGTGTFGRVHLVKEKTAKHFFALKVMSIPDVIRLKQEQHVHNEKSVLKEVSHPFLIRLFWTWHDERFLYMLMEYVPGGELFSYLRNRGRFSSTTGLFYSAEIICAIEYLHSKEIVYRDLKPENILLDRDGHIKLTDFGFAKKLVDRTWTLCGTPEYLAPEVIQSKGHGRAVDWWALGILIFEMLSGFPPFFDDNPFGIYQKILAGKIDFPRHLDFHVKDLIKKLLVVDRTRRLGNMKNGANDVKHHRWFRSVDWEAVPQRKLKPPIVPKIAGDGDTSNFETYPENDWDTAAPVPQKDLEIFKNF

[19] = molecular target: T7, cAMP-dependent protein kinase catalytic subunit PRKX (Homo sapiens); conditions: at 1 µM
[20] = molecular target: Rho-associated protein kinase 1 (Homo sapiens) (UniProt Q13464); conditions: at 0.1 µM;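 also: values are mean percent inhibition of ROCK1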
Sequence of Rho-associated protein kinase 1 (Homo sapiens) (Q13464 2-1354 limits assumed): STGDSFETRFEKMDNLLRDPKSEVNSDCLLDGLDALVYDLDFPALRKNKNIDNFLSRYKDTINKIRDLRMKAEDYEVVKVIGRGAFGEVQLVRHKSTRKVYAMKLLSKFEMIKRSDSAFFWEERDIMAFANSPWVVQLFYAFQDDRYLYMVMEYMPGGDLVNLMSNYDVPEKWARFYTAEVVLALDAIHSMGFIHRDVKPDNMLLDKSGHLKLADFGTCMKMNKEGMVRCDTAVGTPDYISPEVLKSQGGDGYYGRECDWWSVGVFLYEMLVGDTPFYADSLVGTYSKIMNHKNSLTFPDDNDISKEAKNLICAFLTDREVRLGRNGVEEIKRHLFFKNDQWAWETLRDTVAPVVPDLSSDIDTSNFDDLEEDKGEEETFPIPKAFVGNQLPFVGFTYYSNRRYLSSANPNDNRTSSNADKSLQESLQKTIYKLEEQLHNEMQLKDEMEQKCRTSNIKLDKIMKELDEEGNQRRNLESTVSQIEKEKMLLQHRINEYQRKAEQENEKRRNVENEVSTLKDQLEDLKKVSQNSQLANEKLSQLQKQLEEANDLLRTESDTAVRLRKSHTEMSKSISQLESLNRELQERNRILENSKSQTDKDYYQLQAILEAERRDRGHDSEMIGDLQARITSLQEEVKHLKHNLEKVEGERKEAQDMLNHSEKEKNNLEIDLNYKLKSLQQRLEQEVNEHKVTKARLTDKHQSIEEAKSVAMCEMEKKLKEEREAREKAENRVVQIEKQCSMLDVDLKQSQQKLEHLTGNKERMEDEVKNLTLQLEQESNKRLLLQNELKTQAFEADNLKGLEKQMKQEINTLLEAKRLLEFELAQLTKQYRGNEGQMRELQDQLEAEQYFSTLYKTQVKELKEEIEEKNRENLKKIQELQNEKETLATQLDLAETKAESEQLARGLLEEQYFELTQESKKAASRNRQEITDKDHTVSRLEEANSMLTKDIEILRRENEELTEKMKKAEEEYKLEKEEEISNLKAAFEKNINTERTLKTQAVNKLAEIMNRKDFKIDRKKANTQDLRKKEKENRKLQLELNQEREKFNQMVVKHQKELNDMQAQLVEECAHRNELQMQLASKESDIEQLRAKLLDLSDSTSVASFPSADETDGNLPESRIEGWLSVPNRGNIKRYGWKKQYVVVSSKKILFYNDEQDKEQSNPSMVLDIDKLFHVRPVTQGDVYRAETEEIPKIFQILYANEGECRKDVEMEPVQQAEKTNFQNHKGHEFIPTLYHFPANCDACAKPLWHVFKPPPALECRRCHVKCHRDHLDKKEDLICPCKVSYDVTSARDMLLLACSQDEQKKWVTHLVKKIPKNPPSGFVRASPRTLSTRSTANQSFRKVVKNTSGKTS

Structure (SMILES) | inhibition [1] | inhibition [2] | inhibition [3] | inhibition [4] | inhibition [5] | inhibition [6] | inhibition [7] | inhibition [8] | inhibition [9] | inhibition [10] | inhibition [11] | inhibition [12] | inhibition [13] | inhibition [14] | inhibition [15] | inhibition [16] | inhibition [17] | inhibition [18] | inhibition [19] | inhibition [20]
CN(C)c1cc2c(Nc3ccc4nc(Cc5ccccc5)[nH]c4c3)ncnc2cn1 | 4.36% | 2.13% | 2.77% | 2.25% | 4.22% | 1.18% | 3.96% | 4.29% | 6.67% | 5.21% | 5.15% | 5.52% | 6.09% | 5.01% | 6.25% | 2.1% | 4.22% | 2.16% | 2.25% | 5.7%
O=C1NC(=O)C(c2cccc(Cl)c2)=C1Nc1ccc(O)c(Cl)c1 | 0.01% | -1.41% | 0.5% | 0% | 4.79% | 0.56% | 8.45% | 0.15% | 1.38% | 0.62% | 3.16% | 0.75% | 1.47% | 0.66% | 2.21% | 1.23% | 5.33% | -0.43% | -1.53% | 0.21%
Fc1cccc(COc2ccc(Nc3ncnc4cc(-c5ccc[nH]5)sc34)cc2Cl)c1 | 2.69% | 1.76% | 1.59% | 0.25% | 2.17% | 0.99% | 2.94% | -0.95% | -1.14% | -0.92% | -2.9% | -1.25% | -2.13% | 3.64% | 4.28% | 2.82% | 2.46% | 2% | 3.5% | 0.2%
